This note sets out measurements from PubChem BioAssay (Tox21).

Where “and” joins values, the source holds several entries; their conditions need not be identical. Identical values can stand only once. Records with an inconclusive call do not appear. Calls of active or inactive are those of the source. Unless noted, calls come from the whole dose curve; as a rule, active = well fitted curve in the direction sought with a large enough effect in the repeat runs; inconclusive = weak or mixed curves; inactive = no such curve, though single readings can be large; an effect the other way counts as inactive or inconclusive.

Assay [1] is described as follows: qHTS assay to identify small molecule agonists of the androgen receptor (AR) signaling pathway in the presence of an antagonist - cell viability counter screen (AID 1259379). Note: nearly all actives have a fitted effect of over 25% in size. Note: potency is the fitted concentration of half-maximal effect. The method, boiled down:
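Counter screen for cell viability run in parallel with the AR agonist-mode luciferase assay. MDA-kb2 cells were co-treated with nilutamide (3.0uM final) and compounds, then incubated 16 hr at 37C, and CellTiter-Fluor fluorescence was measured.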
For orientation: In qHTS, concentration-response curves come from the screen itself.

The nature of assay [2]: qHTS assay to identify small molecule agonists of the estrogen receptor beta (ER-beta) signaling pathway - cell viability counter screen (AID 1259380). Note: nearly all actives have a fitted effect of over 30% in size. Note: potency is the fitted concentration of half-maximal effect. Summed up:
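In this qHTS counter screen, HEK293T cells carrying an ER-beta/UAS beta-lactamase reporter, grown in 2% charcoal-stripped FBS, received compound for 16 hr; ATP-based CellTiter-Glo luminescence was then read after 30 min at room temperature.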

The target of assay [3] is Androgen receptor (Homo sapiens) (UniProt P10275). The assay is described as follows: qHTS assay to identify small molecule agonists of the androgen receptor (AR) signaling pathway in the presence of an antagonist (AID 1259381; calls by dose curve; note: nearly all actives have a fitted effect of over 15% in size). Summed up: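 AR antagonist background: nilutamide 3.0uM final. Cell line: MDA-kb2, MMTV-driven luciferase, responsive to both AR and GR. Exposure 16hr, 37C, no CO2; ONE-Glo luminescence.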
Chain of Androgen receptor (Homo sapiens) (P10275 whole entry, looked up): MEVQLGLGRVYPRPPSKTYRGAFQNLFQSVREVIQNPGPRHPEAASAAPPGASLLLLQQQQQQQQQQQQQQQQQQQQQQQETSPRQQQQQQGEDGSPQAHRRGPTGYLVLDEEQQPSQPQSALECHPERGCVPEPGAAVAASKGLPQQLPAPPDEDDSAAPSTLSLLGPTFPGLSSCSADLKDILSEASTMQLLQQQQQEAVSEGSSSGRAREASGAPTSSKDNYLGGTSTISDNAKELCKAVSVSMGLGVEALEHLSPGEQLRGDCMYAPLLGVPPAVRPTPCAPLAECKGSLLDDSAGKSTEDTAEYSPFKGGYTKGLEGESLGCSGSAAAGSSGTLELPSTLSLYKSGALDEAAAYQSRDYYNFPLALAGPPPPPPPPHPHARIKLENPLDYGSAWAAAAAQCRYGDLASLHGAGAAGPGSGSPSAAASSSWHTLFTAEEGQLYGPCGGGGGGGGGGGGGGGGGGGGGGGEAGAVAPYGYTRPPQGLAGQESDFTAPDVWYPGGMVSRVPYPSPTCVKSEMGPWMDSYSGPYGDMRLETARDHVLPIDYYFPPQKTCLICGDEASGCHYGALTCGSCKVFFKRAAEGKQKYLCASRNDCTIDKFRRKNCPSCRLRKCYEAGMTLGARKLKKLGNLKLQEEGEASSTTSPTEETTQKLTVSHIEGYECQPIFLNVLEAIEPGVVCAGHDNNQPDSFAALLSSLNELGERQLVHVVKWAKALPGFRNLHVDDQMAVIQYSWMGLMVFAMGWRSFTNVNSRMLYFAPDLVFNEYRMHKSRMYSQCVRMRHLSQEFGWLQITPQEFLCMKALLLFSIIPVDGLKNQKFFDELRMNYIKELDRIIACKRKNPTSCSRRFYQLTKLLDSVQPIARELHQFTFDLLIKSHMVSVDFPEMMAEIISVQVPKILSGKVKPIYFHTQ

A short description of assay [4]: qHTS assay to identify small molecule antagonists of the estrogen receptor beta (ER-beta) signaling pathway - cell viability counter screen (AID 1259382). Note: nearly all actives have a fitted effect of over 55% in size. Note: potency is the fitted concentration of half-maximal effect. The method, boiled down:
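HEK293T ER-beta-UAS-bla, 2% charcoal-stripped FBS; compounds + 1nM E2 16 hr 37C; CellTiter-Glo luminescence, 30 min RT.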

Assay [5] deals with Estrogen receptor (Homo sapiens) (UniProt P03372). Description: qHTS assay to identify small molecule agonists of the estrogen receptor alpha (ER-alpha) signaling pathway in the presence of an antagonist (AID 1259383; calls by dose curve; note: top concentration of the series differs between compounds; nearly all actives have a fitted effect of over 15% in size). The method, boiled down:
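ER-alpha agonism measured under antagonist challenge: 10.0nM ICI-182,780 (final) plus compound, 15 concentrations, 22hr, VM7Luc4E2 ERE-luciferase cells. Read by luminescence.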

A short description of assay [6]: qHTS assay to identify small molecule agonists or antagonists of the thyroid stimulating hormone receptor (TSHR) signaling pathway - wild type cell line counter screen (AID 1259384; calls by dose curve). Summed up: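 Wild-type Hek293 cells, 800/well, 18 h at 37C, then compound with Ro20-1724 for 30 min RT. cAMP by HTRF (cAMP-d2/anti-cAMP cryptate), 1 h RT, fluorescence read. 15 concentrations, triplicates.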

Assay [7] is described as follows: qHTS assay to identify small molecule agonists of the estrogen receptor alpha (ER-alpha) signaling pathway in the presence of an antagonist - cell viability counter screen (AID 1259386).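 Note: cells exposed to compounds for 22 h at 37 °C before the viability read; nearly all actives have a fitted effect of over 30% in size.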 Note: potency is the fitted concentration of half-maximal effect. The method, boiled down: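 Steps: 5-day stripped-FBS culture; seed and incubate 24hr; add ICI-182,780 (10.0nM final); pin 15-point compound titration; incubate 22hr at 37C; add CellTiter-Fluor at 21hr; read fluorescence.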

Assay [8] in a line: qHTS assay to identify small molecule antagonists of the progesterone receptor (PR) signaling pathway - cell viability counter screen (AID 1346798). Note: series mostly up to about 92 µM; nearly all actives have a fitted effect of over 50% in size. Summed up: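 Counter screen for cytotoxicity: viability of PR-UAS-bla HEK293T cells was measured with CellTiter-Glo luminescence following 16 hr compound exposure in the presence of R5020.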
Assay [9] can be described thus: qHTS assay to identify small molecule antagonists of the TGF-beta/Smad signaling pathway - cell viability counter screen (AID 1346824). Note: nearly all actives have a fitted effect of over 50% in size. The method, boiled down: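 SBE-bla HEK 293T cells, incubated overnight, then compound plus 0.25 ng/mL TGF-beta1 (stock added) for 5 hr at 37 C. Viability was read in the same wells by CellTiter-Glo luminescence after 30 min at room temperature.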

Assay [10] in a line: qHTS assay to identify small molecule agonists of the TGF-beta/Smad signaling pathway - cell viability counter screen (AID 1346829). Note: top concentration of the series differs between compounds; nearly all actives have a fitted effect of over 45% in size. The method, boiled down: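 Compound-treated SBE-bla HEK 293T cells (5 hr, 37 C) were assessed for viability with CellTiter-Glo in parallel with the reporter read.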
Assay [11] can be described thus: qHTS assay to identify small molecule agonists of the TGF-beta/Smad signaling pathway (AID 1346859; active = well fitted activation curve with a large enough effect in the signal ratio in the repeat runs, not every such curve was filed as active; the % refers to the signal ratio; note: series mostly up to about 77 µM). The method, boiled down:
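Reporter line: HEK 293T with stably integrated SBE-controlled beta-lactamase. Compound exposure lasts 5 hr at 37 C and 5% CO2; substrate loading follows for 2 hr at room temperature, with emission read at 460 and 530 nm.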

Assay [12] deals with Thyrotropin-releasing hormone receptor (Homo sapiens) (UniProt P34981). Description: qHTS assay to identify small molecule antagonists of the thyrotropin-releasing hormone receptor (TRHR) signaling pathway (AID 1346877; active = well fitted inhibition curve with a large enough effect in the repeat runs, not every such curve was filed as active; note: series mostly up to about 51 µM). Summed up: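 Human TRHR in HEK293 cells; inhibition of the intracellular calcium rise triggered by 1 nM TRH was followed by fluorescence over 3 min. Compounds were run at 15 concentrations, three replicates each.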
Chain of Thyrotropin-releasing hormone receptor (Homo sapiens) (P34981 whole entry, looked up): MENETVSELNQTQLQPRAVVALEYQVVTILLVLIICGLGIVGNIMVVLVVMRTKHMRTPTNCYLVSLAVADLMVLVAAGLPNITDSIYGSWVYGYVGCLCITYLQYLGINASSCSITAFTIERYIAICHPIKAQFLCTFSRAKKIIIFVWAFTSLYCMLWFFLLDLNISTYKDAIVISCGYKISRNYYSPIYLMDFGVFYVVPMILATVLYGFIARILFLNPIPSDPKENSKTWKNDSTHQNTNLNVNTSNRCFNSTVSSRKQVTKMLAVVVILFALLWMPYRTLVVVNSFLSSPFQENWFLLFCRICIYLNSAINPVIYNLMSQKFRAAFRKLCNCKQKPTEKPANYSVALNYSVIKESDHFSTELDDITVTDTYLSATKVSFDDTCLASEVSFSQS

Assay [13] has the same target. Description: qHTS assay to identify small molecule agonists of the thyrotropin-releasing hormone receptor (TRHR) signaling pathway (AID 1346891; calls by dose curve;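 note: HEK293 cells expressing TRHR with calcium dye readout; series mostly up to about 58 µM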). The method, boiled down:
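Cells: TRHR-Hek293, seeded and incubated 18 h. Dye loading: 2 h at 37 °C. Compound added from DMSO stock by pin tool. Read-out: kinetic calcium fluorescence over 3 min.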

Assay [14] is described as follows: Human pregnane X receptor (PXR) small molecule agonists, qHTS cell viability counter screen (AID 1346977). Note: nearly all actives have a fitted effect of over 50% in size. Note: potency is the fitted concentration of half-maximal effect. Summed up: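 Cytotoxicity counter screen run in the same wells as the PXR luciferase assay, using PXR-Luc HepG2 cells in charcoal-stripped serum medium. Viability: CellTiter-Fluor fluorescence after 24hr compound treatment.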
Assay [15] is described as follows: Caspase-3/7 induction in HepG2 cells by small molecules, qHTS assay (AID 1346978). Note: nearly all actives have a fitted effect of over 15% in size. Summed up: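 Wild-type HepG2 cells, 2,000/well, settled 5 hr at 37 C and 5% CO2, then compound-treated for 17 hr; caspase-3/7 activity read by luminescent Caspase-Glo 3/7 after 30 min at room temperature.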
In assay [16] the target is Estrogen receptor beta (Homo sapiens) (UniProt Q92731). Description: qHTS assay to identify small molecule antagonists of the estrogen receptor beta (ER-beta) signaling pathway (AID 1259378; active = well fitted inhibition curve with a large enough effect in the signal ratio in the repeat runs, not every such curve was filed as active; the % refers to the signal ratio; note: potency is the fitted concentration of half-maximal effect). The method, boiled down:
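ER-beta-UAS-bla HEK293T cells in 2% charcoal-stripped FBS medium treated with compound plus 1nM final 17-beta-estradiol for 16 hr at 37C. Beta-lactamase reporter read by FRET substrate fluorescence after 2 hours at room temperature.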

Assay [17] has as its target Progesterone receptor (Homo sapiens) (UniProt P06401). The assay is described as follows: qHTS assay to identify small molecule agonists of the progesterone receptor (PR) signaling pathway (AID 1346784; calls by dose curve; note: nearly all actives have a fitted effect of over 30% in size). Summed up: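 Cells (PR-UAS-bla HEK 293T, GripTite) were plated in assay medium containing 2% charcoal-stripped FBS and incubated 6 hr. Test compounds in DMSO were added for 16 hr at 37C. FRET substrate was then loaded for 2 hr at room temperature before fluorescence reading.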

For assay [18] the target is unchanged. The assay is described as follows: qHTS assay to identify small molecule antagonists of the progesterone receptor (PR) signaling pathway (AID 1346795; active = well fitted inhibition curve with a large enough effect in the signal ratio in the repeat runs, not every such curve was filed as active; the % refers to the signal ratio; note: potency is the fitted concentration of half-maximal effect). The method, boiled down: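 Antagonist mode: compounds tested against 1 nM (final) promegestone stimulation in HEK293T cells expressing PR-UAS-bla reporter, 16 hr at 37C, 5% CO2; beta-lactamase activity detected via B/G FRET substrate after 2 hr at room temperature.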

The target in assay [19] is Thyrotropin receptor (Homo sapiens) (UniProt P16473). Description: qHTS assay to identify small molecule antagonists of the thyroid stimulating hormone receptor (TSHR) signaling pathway (AID 1259385; calls by dose curve; note: nearly all actives have a fitted effect of over 20% in size). Summed up:
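TSHR-HEK293 cells (800/well) plated 18 h, then compounds with Ro20-1724 and TSH at 1.5 ng/mL final, 30 min at room temperature. cAMP quantified by HTRF (cAMP-d2/anti-cAMP-cryptate, 1 h); 15 concentrations in triplicate.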

A short description of assay [20]: qHTS assay to identify small molecule agonists of the progesterone receptor (PR) signaling pathway - cell viability counter screen (AID 1346799; calls by dose curve; note: nearly all actives have a fitted effect of over 45% in size). The method, boiled down: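 Cells (PR-UAS-bla HEK293T) are plated at 3,000/well in 2% charcoal-stripped FBS medium, rested 6 hr, dosed and incubated 16 hr at 37C. CellTiter-Glo is then added and luminescence measured after 30 min at room temperature.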

Chain of Estrogen receptor beta (Homo sapiens) (Q92731 whole entry, looked up): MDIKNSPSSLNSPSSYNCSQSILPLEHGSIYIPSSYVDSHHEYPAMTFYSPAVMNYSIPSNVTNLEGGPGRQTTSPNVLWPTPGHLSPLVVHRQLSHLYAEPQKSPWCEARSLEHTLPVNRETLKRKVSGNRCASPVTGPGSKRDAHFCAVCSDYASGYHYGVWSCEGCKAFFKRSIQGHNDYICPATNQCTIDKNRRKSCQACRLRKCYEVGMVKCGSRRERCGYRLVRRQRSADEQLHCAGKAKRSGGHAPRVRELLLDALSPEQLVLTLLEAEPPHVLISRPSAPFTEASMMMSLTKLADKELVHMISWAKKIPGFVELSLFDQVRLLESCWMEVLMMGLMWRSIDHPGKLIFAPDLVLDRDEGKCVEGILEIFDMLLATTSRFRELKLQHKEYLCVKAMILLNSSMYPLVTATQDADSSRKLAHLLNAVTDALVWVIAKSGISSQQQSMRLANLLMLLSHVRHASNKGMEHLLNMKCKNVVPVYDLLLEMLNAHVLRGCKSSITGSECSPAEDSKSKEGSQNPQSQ
Chain of Estrogen receptor (Homo sapiens) (P03372 whole entry, looked up): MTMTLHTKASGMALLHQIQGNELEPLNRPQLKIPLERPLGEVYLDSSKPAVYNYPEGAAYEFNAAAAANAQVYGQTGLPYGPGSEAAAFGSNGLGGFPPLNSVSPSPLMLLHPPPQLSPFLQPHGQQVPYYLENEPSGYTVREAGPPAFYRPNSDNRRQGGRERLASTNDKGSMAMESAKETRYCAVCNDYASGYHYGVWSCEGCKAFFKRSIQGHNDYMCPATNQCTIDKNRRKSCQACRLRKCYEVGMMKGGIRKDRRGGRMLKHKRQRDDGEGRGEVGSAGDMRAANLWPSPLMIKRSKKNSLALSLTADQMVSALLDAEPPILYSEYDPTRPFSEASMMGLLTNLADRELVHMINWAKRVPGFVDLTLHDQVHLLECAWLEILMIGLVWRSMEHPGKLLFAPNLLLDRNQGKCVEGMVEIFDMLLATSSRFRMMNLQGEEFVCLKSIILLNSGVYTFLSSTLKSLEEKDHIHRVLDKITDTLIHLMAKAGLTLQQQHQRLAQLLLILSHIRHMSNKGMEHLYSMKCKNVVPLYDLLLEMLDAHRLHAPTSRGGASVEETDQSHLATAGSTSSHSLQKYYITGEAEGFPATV
Chain of Progesterone receptor (Homo sapiens) (P06401 whole entry, looked up): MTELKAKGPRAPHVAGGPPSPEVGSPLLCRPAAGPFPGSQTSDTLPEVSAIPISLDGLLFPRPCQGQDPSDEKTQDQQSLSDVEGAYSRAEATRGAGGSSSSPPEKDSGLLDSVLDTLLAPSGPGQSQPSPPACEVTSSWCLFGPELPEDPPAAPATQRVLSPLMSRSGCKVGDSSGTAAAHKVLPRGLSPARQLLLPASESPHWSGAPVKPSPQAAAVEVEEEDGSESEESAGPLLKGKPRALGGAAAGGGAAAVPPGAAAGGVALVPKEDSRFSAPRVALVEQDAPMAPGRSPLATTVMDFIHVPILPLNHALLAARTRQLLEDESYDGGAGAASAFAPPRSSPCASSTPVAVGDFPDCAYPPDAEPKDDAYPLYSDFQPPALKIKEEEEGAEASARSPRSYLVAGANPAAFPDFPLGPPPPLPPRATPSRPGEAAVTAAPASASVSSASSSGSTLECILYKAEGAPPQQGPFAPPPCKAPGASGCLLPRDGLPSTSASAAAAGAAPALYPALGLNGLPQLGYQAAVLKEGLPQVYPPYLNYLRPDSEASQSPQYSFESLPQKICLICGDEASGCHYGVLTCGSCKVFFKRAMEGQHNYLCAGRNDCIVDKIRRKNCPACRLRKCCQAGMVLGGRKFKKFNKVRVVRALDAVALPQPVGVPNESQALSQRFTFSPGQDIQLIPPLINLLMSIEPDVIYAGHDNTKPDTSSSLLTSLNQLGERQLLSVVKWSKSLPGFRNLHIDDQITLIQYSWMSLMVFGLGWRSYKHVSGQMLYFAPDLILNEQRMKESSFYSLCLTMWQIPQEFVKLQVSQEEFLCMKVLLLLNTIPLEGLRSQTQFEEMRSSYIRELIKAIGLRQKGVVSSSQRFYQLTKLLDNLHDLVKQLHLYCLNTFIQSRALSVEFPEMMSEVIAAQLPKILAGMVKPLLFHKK
Chain of Thyrotropin receptor (Homo sapiens) (P16473 whole entry, looked up): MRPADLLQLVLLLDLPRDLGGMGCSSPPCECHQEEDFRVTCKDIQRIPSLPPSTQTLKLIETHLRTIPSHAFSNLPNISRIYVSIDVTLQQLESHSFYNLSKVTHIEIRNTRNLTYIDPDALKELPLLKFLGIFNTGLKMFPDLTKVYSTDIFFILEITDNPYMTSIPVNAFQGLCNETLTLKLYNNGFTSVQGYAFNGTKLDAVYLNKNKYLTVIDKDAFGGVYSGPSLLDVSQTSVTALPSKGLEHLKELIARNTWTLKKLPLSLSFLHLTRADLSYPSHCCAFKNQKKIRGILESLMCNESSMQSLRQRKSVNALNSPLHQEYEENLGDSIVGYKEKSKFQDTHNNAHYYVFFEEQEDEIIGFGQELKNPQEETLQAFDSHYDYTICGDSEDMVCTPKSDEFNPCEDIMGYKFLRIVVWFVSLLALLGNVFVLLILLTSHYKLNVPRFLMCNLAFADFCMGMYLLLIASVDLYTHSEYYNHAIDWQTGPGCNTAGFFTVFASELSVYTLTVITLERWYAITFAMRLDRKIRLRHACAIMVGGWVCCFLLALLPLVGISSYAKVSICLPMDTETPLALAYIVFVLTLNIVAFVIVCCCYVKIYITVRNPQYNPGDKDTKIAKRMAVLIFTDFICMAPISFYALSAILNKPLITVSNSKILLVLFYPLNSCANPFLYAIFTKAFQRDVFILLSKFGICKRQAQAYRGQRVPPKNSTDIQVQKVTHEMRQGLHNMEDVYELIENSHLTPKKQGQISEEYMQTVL

As for `CC(=O)C(Cl)(Cl)Cl`, the Potency in assay [1] was 20.9 µM (active); in assay [7], 18.7 µM (active); in [14], 8.34 µM (active). Moreover, the Potency result in [2], in assay [3], in [4], in assay [5], in [8] and in assay [9] was “inactive” throughout. Moreover, the Potency result in assay [10], in [12], in assay [13] and in assay [15] was “inactive” throughout. Moreover, the call in assay [6] and in assay [11] was inactive.

`COc1ccc(OC)c(C=O)c1`: the Potency entry in assay [16], in assay [1], in assay [2], in assay [5], in assay [7] and in assay [8] was “inactive” throughout. The Potency result in [9], in [12], in [13], in [14] and in assay [15] was “inactive” each time. For the same compound, in assay [11], the outcome was inactive.

For the compound `Clc1ccc(C(c2ccccc2Cl)C(Cl)(Cl)Cl)cc1` (stereo not given), the Potency in assay [16] was 6.15 µM (active) and 8.02 µM (active); in assay [2] it was 48.9 µM (active); in assay [18] it was 4.51 µM (active). The Potency entry in [1], in assay [4], in assay [7], in assay [17], in [8] and in assay [9] was “inactive” throughout. In addition, the Potency entry in assay [10], in assay [12], in [13], in assay [14] and in [15] was “inactive” throughout. Also, the outcome in [11] was inactive.

As to `S=C=Nc1cccc2ccccc12`, the Potency result in [1], in assay [3], in assay [5], in [9], in assay [10] and in [13] was “inactive” throughout. Besides, the Potency entry in assay [15] was “inactive”. In addition, the Potency in assay [2] is 60.5 µM (active); in assay [4], 67.9 µM (active); in assay [7] it was 60.5 µM (active); in [18], 67.9 µM (active); in assay [14] it was 53.9 µM (active). Further, the call in [6] and in assay [11] was inactive.

Turning to `CCOP(=S)(OCC)SCS(=O)(=O)C(C)(C)C`, the Potency result in assay [1], in assay [2], in [3], in [4], in [5] and in assay [19] was “inactive” in each case. For the same compound, the Potency result in assay [7], in assay [17], in assay [9], in assay [10], in [12] and in assay [13] was “inactive” in each case. Moreover, the Potency entry in assay [14] and in assay [15] was “inactive” throughout. Moreover, the outcome in assay [6] and in assay [11] was inactive. For the same compound, in assay [18], the Potency is 68.6 µM (active).

Take `c1ccc(OCC2CO2)cc1` (stereo not given): the Potency entry in assay [16], in assay [1], in assay [2], in assay [19], in [7] and in assay [17] was “inactive” each time. In addition, the Potency result in assay [18], in assay [8], in assay [20], in assay [9], in assay [10] and in [14] was “inactive” each time. In assay [15], the Potency entry was “inactive”. Besides, the result in assay [6] and in assay [11] was inactive.

With `CS(=O)(=O)c1ccc(C(=O)C2C(=O)CCCC2=O)c([N+](=O)[O-])c1`, the Potency entry in assay [16], in assay [1], in assay [5], in assay [19], in [9] and in [10] was “inactive” in each case. Moreover, the Potency result in assay [13], in assay [14] and in [15] was “inactive” in each case. Further, the compound was classed as inactive in assay [6].

For `BrCC(Br)c1ccccc1` (stereo not given), the Potency entry in assay [1], in assay [2], in [3], in [4], in assay [5] and in [19] was “inactive” throughout. For the same compound, the Potency result in assay [7], in assay [17], in assay [18], in assay [8], in assay [20] and in assay [9] was “inactive” in each case. Also, the Potency result in [10], in assay [14] and in assay [15] was “inactive” in each case. Further, the call in assay [6] and in assay [11] was inactive.
